Bioassay records: PubChem, National Center for Advancing Translational Sciences (NCATS)
FLuc modulator: qHTS profiling assay for firefly luciferase inhibitor/activator using purifed enzyme and Km concentrations of substrates (counterscreen for miR-21 project); Potency, µM (highest dose often 57.5 µM), hits mostly inhibitors; purified FLuc, Km substrates, luminescence inhibition; actives 6.9% (n = 360,000); AID 588342, 2011; Luciferin 4-monooxygenase (Photinus pyralis), P08659; further: nearly all actives have a fitted effect of over 55% in size
Target sequence (P08659 whole entry, looked up): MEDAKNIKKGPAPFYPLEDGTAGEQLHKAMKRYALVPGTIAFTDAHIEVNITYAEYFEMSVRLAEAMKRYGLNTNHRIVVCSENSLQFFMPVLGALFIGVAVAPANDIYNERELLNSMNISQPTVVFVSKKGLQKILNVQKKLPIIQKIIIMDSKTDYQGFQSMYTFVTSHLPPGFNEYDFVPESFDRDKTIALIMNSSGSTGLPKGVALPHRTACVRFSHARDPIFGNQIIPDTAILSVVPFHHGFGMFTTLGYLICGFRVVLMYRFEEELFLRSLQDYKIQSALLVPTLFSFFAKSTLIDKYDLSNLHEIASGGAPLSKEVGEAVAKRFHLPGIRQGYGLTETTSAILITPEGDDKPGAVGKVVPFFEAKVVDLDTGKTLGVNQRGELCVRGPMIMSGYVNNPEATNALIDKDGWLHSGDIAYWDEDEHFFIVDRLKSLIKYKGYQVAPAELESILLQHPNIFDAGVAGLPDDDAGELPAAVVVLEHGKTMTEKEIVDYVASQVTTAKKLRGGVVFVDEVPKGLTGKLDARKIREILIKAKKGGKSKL
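Purified P. pyralis luciferase (10nM final) with 10uM D-luciferin and 10uM ATP (Km levels) in 50mM Tris acetate pH 7.5, 10mM Mg acetate, 0.01% Tween-20, 0.05% BSA; qHTS 6-point titration, ~60 µM downward; luminescence read.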
Rab9 prom act: qHTS Assay for Rab9 Promoter Activators | Huh7 Rab9 promoter-luciferase reporter, luminescence, 24 h | Potency, µM (top dose mostly 9.22 µM), most hits filed as activators | actives 2.8% (n = 320,000) | AID 485297, 2010; further: nearly all actives have a fitted effect of over 60% in size
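Cells were plated at 1500 per well in reduced-serum medium with 10% FBS and left 2 h. Compound in DMSO was then added for 24 h at 37 °C. Reporter signal was read by luminescence after 10 min with luciferase detection reagent.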
ELG1 genotox: qHTS screen for small molecules that induce genotoxicity in human embryonic kidney (HEK293T) cells expressing luciferase-tagged ELG1. HEK293T ELG1-luciferase reporter, luminescence, 16 h. Potency, µM (highest dose often 46 µM), usual class: activators. actives 1.3% (n = 330,000). AID 504466, 2011; further: nearly all actives have a fitted effect of over 60% in size
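Genotoxic stress is detected as increased luminescence from luciferase-tagged ELG1 in HEK293T cells, measured with ONE-Glo after a 16 hr treatment at 37 °C.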
NPC1 promoter act: qHTS Assay for NPC1 Promoter Activators; Huh7 NPC1 promoter luciferase reporter, 24 h; Potency, µM (titrated, usually from 9.22 µM), most hits filed as activators; actives 2.4% (n = 320,000); further: nearly all actives have a fitted effect of over 60% in size
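Huh7 reporter cells (NPC1 promoter driving luciferase) are dosed with compound for 24 h at 37 °C, 5% CO2; luciferase detection reagent is then added and luminescence measured after 10 min at ambient temperature.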
SMN2 splice enh: qHTS Assay for Enhancers of SMN2 Splice Variant Expression; Potency, µM (top dose mostly 46.1 µM), hits mostly activators; HEK293 SMN2-luciferase splicing reporter, luminescence, 30-36 h; actives 2.8% (n = 210,000); further: nearly all actives have a fitted effect of over 55% in size
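HEK293 cells carry an SMN2 minigene-luciferase reporter in which exon 7 inclusion puts luciferase in frame. Cells were seeded at 2000 cells/well, attached for 10-12 hours, then exposed to compounds for 30-36 hours at 37C before ONE-Glo luminescence.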
Each line names hits and unclear results; the compound was inactive in the other large screens. Hits are enriched below; roughly 7.4% of the tested compounds scored in any of these assays. The call rests on the fitted dose curve; in most records, active means well fitted curve in the direction sought with a large enough effect; inconclusive means small, poorly fitted or top-dose-only effect, or another doubt; inactive means no such curve, though single readings can be large; an effect the other way counts as inactive or inconclusive.

COc1ccc(-c2csc(-n3ncc(-c4ccccn4)c3N)n2)cc1	none
COc1ccc(S(=O)(=O)c2c(O)c3ccc(C(=O)Nc4ccccc4)cc3[nH]c2=O)cc1	FLuc modulator inconclusive (no result: SMN2 splice enh)
COc1ccccc1N1CCN(C(=O)c2ccc3[nH]c4c(c3c2)CC(C)CC4)CC1 (stereo not given)	FLuc modulator 19µM
CCC(=O)Nc1ccc(-c2csc(C)n2)cc1	FLuc modulator 24µM, Rab9 prom act inconclusive, ELG1 genotox inconclusive, NPC1 promoter act inconclusive, SMN2 splice enh inconclusive
Cc1ccc(-c2nnn3c2nc(NCC(C)c2ccccc2)c2ccccc23)cc1 (stereo not given)	FLuc modulator inconclusive (no result: Rab9 prom act, ELG1 genotox, NPC1 promoter act)
O=C(O)c1cccc(S(=O)(=O)Nc2cccc3ccccc23)c1	FLuc modulator 24µM (no result: SMN2 splice enh)
COc1ccc(Cl)cc1NC(=O)Cn1ncc2c3ccccc3n(Cc3ccccc3)c2c1=O	none (no result: Rab9 prom act, ELG1 genotox, NPC1 promoter act)
NNC(=O)c1ccc(OCc2nc3ccccc3[nH]2)cc1	none (no result: FLuc modulator, Rab9 prom act, ELG1 genotox, NPC1 promoter act)
N#Cc1c(/N=C/c2ccc(Br)s2)sc2c1CCC2	FLuc modulator 1.9µM, Rab9 prom act inconclusive, ELG1 genotox inconclusive, NPC1 promoter act inconclusive, SMN2 splice enh 7.94µM
CCOc1cccc(C(=O)Nc2ccc3c(c2)OCCO3)c1	FLuc modulator 1.5µM, Rab9 prom act inconclusive, ELG1 genotox 2.3µM, NPC1 promoter act inconclusive (no result: SMN2 splice enh)
C=CCc1ccccc1Oc1cc(F)nc(N)n1	none (no result: SMN2 splice enh)
CCCN=C(C)c1c(-c2ccccc2)[nH]n(-c2nc3ccccc3s2)c1=O	FLuc modulator inconclusive, NPC1 promoter act inconclusive
C=CCn1c(=O)c(CCC(=O)Nc2ccc(N3CCOCC3)cc2)nc2cc(C(F)(F)F)ccc21	none (no result: SMN2 splice enh)
Cc1ccc(-c2csc(N3CCC(C(N)=O)CC3)n2)cc1	FLuc modulator 11µM, Rab9 prom act 2µM, NPC1 promoter act 1.3µM (no result: SMN2 splice enh)
Cc1ccccc1C(=O)Nc1sc2c(c1C(=O)N1CCC(C)CC1)CCC(C)C2 (stereo not given)	none (no result: Rab9 prom act, ELG1 genotox, NPC1 promoter act)
O=C(O)/C=C\c1cccc(-n2cnnn2)c1	none
O=C(COC(=O)c1cc2ccccc2oc1=O)Nc1cccc(S(=O)(=O)N2CCCCCC2)c1	ELG1 genotox inconclusive
CC(=O)Nc1nnc(SCc2ccc(F)cc2)s1	ELG1 genotox inconclusive, SMN2 splice enh inconclusive
O=C(NCCCO)c1ccc2[nH]c3ccccc3c2c1	FLuc modulator 24µM
N#Cc1c(NC(=O)CCC(=O)O)ccc2ccccc12	none (no result: FLuc modulator, Rab9 prom act, ELG1 genotox, NPC1 promoter act)
O=c1oc(Nc2ccc(F)cc2)nc2ccccc12	FLuc modulator 13µM, Rab9 prom act 2.5µM, ELG1 genotox inconclusive, NPC1 promoter act 2.2µM
O=C(CCCOc1ccc(Cl)cc1Cl)Nc1ccccc1C(=O)O	FLuc modulator 8.49µM, Rab9 prom act 3.55µM, NPC1 promoter act 2.51µM (no result: SMN2 splice enh)
Cc1ccc(S(=O)(=O)N2CC(=O)N3CCN(CCN)C3C2)cc1 (stereo not given)	none (no result: FLuc modulator, Rab9 prom act, NPC1 promoter act, SMN2 splice enh)
CSc1ncccc1C(=O)Nc1cc(C)ccn1	none (no result: SMN2 splice enh)
CCCCCCCCCCCCCCCC(=O)NCCCC(=O)O	none (no result: FLuc modulator, Rab9 prom act, ELG1 genotox, NPC1 promoter act)
COc1cccc(/C=N/Nc2ccnc(=O)[nH]2)c1O	FLuc modulator 16.9µM (no result: SMN2 splice enh)
CCc1ccc(-c2nc(CS(=O)CC(=O)NCCCN3CCC(C)CC3)c(C)o2)cc1 (stereo not given)	none (no result: SMN2 splice enh)
CCOc1ccc(C(=O)NCC(c2ccc(Cl)cc2)N2CCCCC2)cc1 (stereo not given)	none (no result: Rab9 prom act, ELG1 genotox, NPC1 promoter act, SMN2 splice enh)
CCn1nc(NS(=O)(=O)c2ccccc2)c2cc3ccc(C)cc3nc21	FLuc modulator inconclusive (no result: SMN2 splice enh)
Cc1ccc(S(=O)(=O)N2CCN(Cc3cc(=O)n4ccccc4n3)CC2)c(C)c1	none (no result: SMN2 splice enh)
Cc1ccsc1/C=N/NC(=O)c1c[nH]c2ccccc12	FLuc modulator 12µM, Rab9 prom act 2.51µM, ELG1 genotox inconclusive, NPC1 promoter act 4.47µM, SMN2 splice enh inconclusive
Oc1ccc(Nc2nnc(-c3ccc(O)cc3)c3ccccc23)cc1	none
O=C(Nc1ccc2c(c1)OCCO2)c1ccccc1	FLuc modulator 3.4µM, Rab9 prom act 0.79µM, ELG1 genotox 3.7µM, NPC1 promoter act 0.45µM (no result: SMN2 splice enh)
N/C(=N\OC(=O)c1cccc2ccccc12)c1cccnc1	FLuc modulator 12µM, ELG1 genotox inconclusive (no result: SMN2 splice enh)
COc1ccc(-n2nc(C(=O)NCC(=O)N3CCN(c4ccccc4)CC3)c3ccccc3c2=O)cc1OC	FLuc modulator 0.85µM, NPC1 promoter act inconclusive (no result: SMN2 splice enh)
O=C(Nc1cccc(Cl)c1N1CCCCC1)c1ccc2c(c1)OCCO2	none
O=C(c1cc2ccccc2o1)N(Cc1nnc(-c2ccccc2Cl)o1)C1CC1	FLuc modulator 30.1µM, ELG1 genotox 20.6µM (no result: SMN2 splice enh)
